Measured values reported in PMC8384837, “Expanding the binding specificity for RNA recognition by a PUF domain”.

Tests used:
Experiment in all cases: yeast three-hybrid, YBZ-1, SC-Leu-His + 0.5 mM 3-AT, 4 days
Settings in all cases: tags: N-Gal4 AD-HA kept; label: inside an RPR1-promoter hybrid RNA with tandem MS2 sites; ssRNA
PUM1 PUF domain R5-RSM = PUM1 PUF domain R5-RSM (Homo sapiens, UniProt Q14671 828-1176, C1007R;R1008S;Q1011M)
Procedure, shortened: (§1)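 Repeat regions from input (SC-Leu) and selection (SC-Leu-His + 0.5 mM 3-AT) plates were PCR-amplified and Illumina-sequenced after four days of growth. The cells were strain YBZ-1 with a LexA–MS2 coat fusion and a HIS3 reporter, co-expressing Pumilio-1 PUF domain libraries and matching RNA elements from a centromeric plasmid. The interaction score is the log change in variant frequency from input to selection, taken in log2 with a pseudocount of 1 for absent variants.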

PUM1 PUF domain R3-MRG = PUM1 PUF domain R3-MRG (Homo sapiens, UniProt Q14671 828-1176, C935M;Q939G)
Procedure, shortened: as §1

PUM1 PUF domain R3-GWL = PUM1 PUF domain R3-GWL (Homo sapiens, UniProt Q14671 828-1176, C935G;R936W;Q939L)
Procedure, shortened: as §1

PUM1 PUF domain R8-KKA = PUM1 PUF domain R8-KKA (Homo sapiens, UniProt Q14671 828-1176, N1122K;Y1123K;Q1126A)
Procedure, shortened: as §1

PUM1 PUF domain R3-GRG = PUM1 PUF domain R3-GRG (Homo sapiens, UniProt Q14671 828-1176, C935G;Q939G)
Procedure, shortened: as §1

PUM1 PUF domain R3-LFL = PUM1 PUF domain R3-LFL (Homo sapiens, UniProt Q14671 828-1176, C935L;R936F;Q939L)
Procedure, shortened: as §1

PUM1 PUF domain R1-KNR = PUM1 PUF domain R1-KNR (Homo sapiens, UniProt Q14671 828-1176, S863K;R864N;Q867R)
Procedure, shortened: as §1

PUM1 PUF domain R7-KFR = PUM1 PUF domain R7-KFR (Homo sapiens, UniProt Q14671 828-1176, S1079K;N1080F;E1083R)
Procedure, shortened: as §1

PUM1 PUF domain R5-KSK = PUM1 PUF domain R5-KSK (Homo sapiens, UniProt Q14671 828-1176, C1007K;R1008S;Q1011K)
Procedure, shortened: as §1

PUM1 PUF domain R6-TWA = biological target: T1, PUM1 PUF domain R6-TWA (Homo sapiens, UniProt Q14671 828-1176, N1043T;Y1044W;Q1047A)
T1 sequence: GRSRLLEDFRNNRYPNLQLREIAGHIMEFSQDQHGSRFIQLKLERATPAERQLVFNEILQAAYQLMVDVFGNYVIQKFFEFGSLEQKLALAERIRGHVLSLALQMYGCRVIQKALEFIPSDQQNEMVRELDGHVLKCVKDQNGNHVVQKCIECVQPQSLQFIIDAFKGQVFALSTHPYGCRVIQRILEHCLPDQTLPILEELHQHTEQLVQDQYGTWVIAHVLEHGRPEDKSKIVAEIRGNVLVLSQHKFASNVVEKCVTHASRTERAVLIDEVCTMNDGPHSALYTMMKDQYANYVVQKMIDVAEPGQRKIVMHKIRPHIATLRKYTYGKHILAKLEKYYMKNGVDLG
Procedure, shortened: as §1

GGCUAGAACUAGUGGAUCCCCCGGCGCCCGGCGGCUCGAGCCCGGGUAAGUGUGAAUAGUCUGCAUGCCGCCGGGCGCCAUGCCUGCAGGUCGACUCUAGAAAACAUG
binding signal (PUM1 PUF domain R5-RSM): 0.3 log2 enrichment (interaction score)

GGCUAGAACUAGUGGAUCCCCCGGCGCCCGGCGGCUCGAGCCCGGGUAAGUGUAAUUAGUCUGCAUGCCGCCGGGCGCCAUGCCUGCAGGUCGACUCUAGAAAACAUG
binding signal (PUM1 PUF domain R3-MRG): 2.8 log2 enrichment (interaction score)
binding signal (PUM1 PUF domain R3-GWL): 3.82 log2 enrichment (interaction score)

GGCUAGAACUAGUGGAUCCCCCGGCGCCCGGCGGCUCGAGCCCGGGUAAGCGUAAAUAGUCUGCAUGCCGCCGGGCGCCAUGCCUGCAGGUCGACUCUAGAAAACAUG
binding signal (PUM1 PUF domain R8-KKA): 2.4 log2 enrichment (interaction score)

GGCUAGAACUAGUGGAUCCCCCGGCGCCCGGCGGCUCGAGCCCGGGUAAGUGUAAAUAGUCUGCAUGCCGCCGGGCGCCAUGCCUGCAGGUCGACUCUAGAAAACAUG
binding signal (PUM1 PUF domain R3-GRG): 2.99 log2 enrichment (interaction score)
binding signal (PUM1 PUF domain R5-RSM): 1.04 log2 enrichment (interaction score)
binding signal (PUM1 PUF domain R3-LFL): 1.59 log2 enrichment (interaction score)
binding signal (PUM1 PUF domain R3-MRG): 0.61 log2 enrichment (interaction score)
binding signal (PUM1 PUF domain R3-GWL): 3.81 log2 enrichment (interaction score)

GGCUAGAACUAGUGGAUCCCCCGGCGCCCGGCGGCUCGAGCCCGGGUAAGUGUAAGUAGUCUGCAUGCCGCCGGGCGCCAUGCCUGCAGGUCGACUCUAGAAAACAUG
binding signal (PUM1 PUF domain R3-GRG): 0.98 log2 enrichment (interaction score)
binding signal (PUM1 PUF domain R3-LFL): 4.75 log2 enrichment (interaction score)
binding signal (PUM1 PUF domain R3-MRG): 5.6 log2 enrichment (interaction score)
binding signal (PUM1 PUF domain R3-GWL): 1.08 log2 enrichment (interaction score)

GGCUAGAACUAGUGGAUCCCCCGGCGCCCGGCGGCUCGAGCCCGGGUAAGUGUAAAUUGUCUGCAUGCCGCCGGGCGCCAUGCCUGCAGGUCGACUCUAGAAAACAUG
binding signal (PUM1 PUF domain R1-KNR): 6.76 log2 enrichment (interaction score)

GGCUAGAACUAGUGGAUCCCCCGGCGCCCGGCGGCUCGAGCCCGGGUAAGUUUAAAUAGUCUGCAUGCCGCCGGGCGCCAUGCCUGCAGGUCGACUCUAGAAAACAUG
binding signal (PUM1 PUF domain R7-KFR): 6.28 log2 enrichment (interaction score)

GGCUAGAACUAGUGGAUCCCCCGGCGCCCGGCGGCUCGAGCCCGGGUAAGUGUCAAUAGUCUGCAUGCCGCCGGGCGCCAUGCCUGCAGGUCGACUCUAGAAAACAUG
binding signal (PUM1 PUF domain R5-KSK): 3.19 log2 enrichment (interaction score)
binding signal (PUM1 PUF domain R5-RSM): 3.66 log2 enrichment (interaction score)

GGCUAGAACUAGUGGAUCCCCCGGCGCCCGGCGGCUCGAGCCCGGGUAAGUCUAAAUAGUCUGCAUGCCGCCGGGCGCCAUGCCUGCAGGUCGACUCUAGAAAACAUG
binding signal (PUM1 PUF domain R7-KFR): 5.33 log2 enrichment (interaction score)

GGCUAGAACUAGUGGAUCCCCCGGCGCCCGGCGGCUCGAGCCCGGGUAAGUGUAAAUGGUCUGCAUGCCGCCGGGCGCCAUGCCUGCAGGUCGACUCUAGAAAACAUG
binding signal (PUM1 PUF domain R1-KNR): 3.86 log2 enrichment (interaction score)

GGCUAGAACUAGUGGAUCCCCCGGCGCCCGGCGGCUCGAGCCCGGGUAAGUGAAAAUAGUCUGCAUGCCGCCGGGCGCCAUGCCUGCAGGUCGACUCUAGAAAACAUG
binding signal (PUM1 PUF domain R6-TWA): 4.52 log2 enrichment (interaction score)
